Measured values as given in PubChem BioAssay (Tox21).
Inconclusive results are not listed. Calls of active or inactive are those of the source. Unless noted, calls come from the whole dose curve.

How the values were obtained:
[1] = Nuclear factor erythroid 2-related factor 2/antioxidant responsive element (Nrf2/ARE) small molecule agonists: qHTS cell viability counter screen in human keratinocytes (AID 1919968; active = well fitted curve in the direction sought with a large enough effect in the repeat runs; an effect the other way counts as inactive or inconclusive; note: nearly all actives have a fitted effect of over 55% in size)
Method in brief: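 After a 5 h attachment period, ARE-reporter keratinocytes were dosed with compounds in DMSO and then cultured 23 h at 37 C. Cell viability came from CellTiter-Fluor signal read after a further 1 h.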

[2] = Nuclear factor erythroid 2-related factor 2/antioxidant responsive element (Nrf2/ARE) small molecule agonists: luciferase reporter gene qHTS assay in human keratinocytes (AID 1919969); note: nearly all actives have a fitted effect of over 35% in size
[3] = molecular target: Gonadotropin-releasing hormone receptor (Homo sapiens) (UniProt P30968); assay: Human gonadotropin-releasing hormone receptor (GnRHR) small molecule agonists, calcium flux assay in GnRHR-HEK293 cells (AID 1920063); note: nearly all actives have a fitted effect of over 35% in size
Gonadotropin-releasing hormone receptor (Homo sapiens), sequence (P30968 whole entry, looked up): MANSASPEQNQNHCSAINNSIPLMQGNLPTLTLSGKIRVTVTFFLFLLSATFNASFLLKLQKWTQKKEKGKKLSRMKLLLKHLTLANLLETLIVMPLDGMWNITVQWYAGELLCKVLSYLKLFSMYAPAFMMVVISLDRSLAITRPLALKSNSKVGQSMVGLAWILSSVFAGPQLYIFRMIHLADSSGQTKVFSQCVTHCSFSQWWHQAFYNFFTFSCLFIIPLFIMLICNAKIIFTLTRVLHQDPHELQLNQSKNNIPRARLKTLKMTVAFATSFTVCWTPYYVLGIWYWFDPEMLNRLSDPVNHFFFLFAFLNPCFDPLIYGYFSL
Method in brief: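 We seeded human GnRHR-expressing HEK293 cells for 18 hours, loaded them with calcium dye for an hour at 37 C, added test compounds, and recorded fluorescence intensity kinetically for three minutes.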

[4] = molecular target: KiSS-1 receptor (Homo sapiens) (UniProt Q969F8); assay: Human kisspeptin (KISS1R) small molecule agonists, calcium flux assay in KISS1R-HEK293 cells (AID 1920064; active = well fitted curve in the direction sought with a large enough effect in the repeat runs; an effect the other way counts as inactive or inconclusive)
KiSS-1 receptor (Homo sapiens), sequence (Q969F8 whole entry, looked up): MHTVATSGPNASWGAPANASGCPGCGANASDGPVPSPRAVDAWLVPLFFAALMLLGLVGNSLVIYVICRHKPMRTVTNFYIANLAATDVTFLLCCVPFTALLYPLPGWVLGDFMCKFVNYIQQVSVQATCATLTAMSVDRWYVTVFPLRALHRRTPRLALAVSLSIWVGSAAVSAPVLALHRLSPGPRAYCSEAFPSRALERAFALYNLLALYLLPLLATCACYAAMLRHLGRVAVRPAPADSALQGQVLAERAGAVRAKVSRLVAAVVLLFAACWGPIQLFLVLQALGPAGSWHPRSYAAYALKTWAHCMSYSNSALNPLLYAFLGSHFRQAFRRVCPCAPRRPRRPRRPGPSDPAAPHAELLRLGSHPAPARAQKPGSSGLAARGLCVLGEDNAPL
Method in brief: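 Kinetic calcium assay, 1 s sampling over 3 min at Ex/Em 480/540, in HEK293 cells engineered with human KISS1R; compounds delivered in DMSO after 1 h dye loading.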

[5] = G protein-coupled receptor (GPCR) small molecule agonists, calcium flux assay: HEK293 wild type cell line counter screen (AID 1920065)
Method in brief: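 Calcium-sensitive dye, loaded 1 h at 37 C into cells cultured 18 h, reports compound-evoked calcium release as fluorescence (Ex/Em 480/540), measured over 3 min. Agonist mode; 15-point titrations, triplicate.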

[6] = p53 small molecule agonists, cell-based qHTS assay with human liver microsomes (AID 1963577);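 note: p53 response element beta-lactamase reporter cells with liver microsomes plus NADPH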
Method in brief: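 HLM-supplemented p53RE-bla reporter assay: 16 h compound exposure at 37 C, microsomes and NADPH each 0.5 mg/mL final, read by fluorescence intensity.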

[7] = p53 small molecule agonists, cell-based qHTS assay with rat liver microsomes (AID 1963578)
Method in brief: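 Quantitative HTS of the Tox21 10K library: p53RE-bla cells, rat liver microsomes plus NADPH at 0.5 mg/mL final each, 16 h at 37 C, beta-lactamase fluorescence detection.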

[8] = p53 small molecule agonists, cell-based qHTS assay with human liver microsomes: qHTS cell viability counter screen (AID 1963579); note: nearly all actives have a fitted effect of over 45% in size
Method in brief: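 Viability of p53RE-bla cells is measured as CellTiter-Glo luminescence following a 16 h, 37 C incubation with compound, liver microsomes from human donors and NADPH.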

[9] = p53 small molecule agonists, cell-based qHTS assay with rat liver microsomes: qHTS cell viability counter screen (AID 1963580); note: nearly all actives have a fitted effect of over 45% in size
Method in brief: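 HCT-116 p53RE-bla, 4,000 cells/well, 5 h pre-incubation; cpd + rat liver microsomes 0.5 mg/mL + NADPH 0.5 mg/mL (final); 16 h, 37 C; CellTiter-Glo, 30 min RT; luminescence.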

[10] = p53 small molecule agonists, cell-based qHTS assay: qHTS cell viability counter screen (AID 1963581); note: nearly all actives have a fitted effect of over 45% in size
Method in brief: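 Following 5 h attachment, HCT-116 p53RE-bla cells took up compound for 16 h at 37 C; the reporter was read with B/G FRET substrate (2 h RT), and viability then via CellTiter-Glo ATP luminescence.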

[11] = p53 small molecule agonists, cell-based qHTS assay (AID 1963582; active = well fitted activation curve with a large enough effect in the signal ratio in the repeat runs, not every such curve was filed as active; the % refers to the signal ratio)
Method in brief: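 In this cell-based concentration-response screen, a p53 response element drives beta-lactamase; cells received DMSO-borne compounds after 5 h culture and were incubated a further 16 h before FRET substrate development.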

[12] = molecular target: 5-hydroxytryptamine receptor 2A (Homo sapiens) (UniProt P28223); assay: 5-hydroxytryptamine receptor 2A (HTR2A) small molecule antagonists, cell-based qHTS assay (AID 1963586); note: nearly all actives have a fitted effect of over 45% in size
5-hydroxytryptamine receptor 2A (Homo sapiens), sequence (P28223 whole entry, looked up): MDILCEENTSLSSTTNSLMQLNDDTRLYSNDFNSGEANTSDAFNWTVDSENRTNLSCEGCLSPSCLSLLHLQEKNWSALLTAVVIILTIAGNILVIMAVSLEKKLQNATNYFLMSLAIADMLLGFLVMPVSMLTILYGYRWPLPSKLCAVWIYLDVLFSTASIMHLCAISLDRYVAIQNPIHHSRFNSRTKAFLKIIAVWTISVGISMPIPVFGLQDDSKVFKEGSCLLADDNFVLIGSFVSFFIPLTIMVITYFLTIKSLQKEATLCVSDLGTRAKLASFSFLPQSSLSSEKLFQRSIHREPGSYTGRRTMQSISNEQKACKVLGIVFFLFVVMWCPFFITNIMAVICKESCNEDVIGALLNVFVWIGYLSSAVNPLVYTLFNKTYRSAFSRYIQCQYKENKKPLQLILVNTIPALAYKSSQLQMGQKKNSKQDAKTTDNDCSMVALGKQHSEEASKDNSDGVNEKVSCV
Method in brief: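 Antagonist-mode intracellular calcium assay: DOI (4 nM) added after 5 min compound pre-incubation at room temperature to dye-loaded HTR2A-CHO cells. Fluorescence followed for 3 min, sampled every second.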

[13] = molecular target: 5-hydroxytryptamine receptor 2A (Homo sapiens) (UniProt P28223); assay: 5-hydroxytryptamine receptor 2A (HTR2A) small molecule agonists, cell-based qHTS assay (AID 1963587); note: nearly all actives have a fitted effect of over 30% in size
Method in brief: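 Kinetic calcium-flux fluorescence (2 min, 1 sec intervals) after compound addition in agonist mode. HTR2A-CHO cells were cultured 18 h, then dye-loaded 1 h at 37 C.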

[14] = molecular target: Muscarinic acetylcholine receptor M1 (Homo sapiens) (UniProt P11229); assay: Cholinergic receptor muscarinic 1 (CHRM1) small molecule antagonists, cell-based qHTS assay (AID 1963588); note: nearly all actives have a fitted effect of over 40% in size
Muscarinic acetylcholine receptor M1 (Homo sapiens), sequence (P11229 whole entry, looked up): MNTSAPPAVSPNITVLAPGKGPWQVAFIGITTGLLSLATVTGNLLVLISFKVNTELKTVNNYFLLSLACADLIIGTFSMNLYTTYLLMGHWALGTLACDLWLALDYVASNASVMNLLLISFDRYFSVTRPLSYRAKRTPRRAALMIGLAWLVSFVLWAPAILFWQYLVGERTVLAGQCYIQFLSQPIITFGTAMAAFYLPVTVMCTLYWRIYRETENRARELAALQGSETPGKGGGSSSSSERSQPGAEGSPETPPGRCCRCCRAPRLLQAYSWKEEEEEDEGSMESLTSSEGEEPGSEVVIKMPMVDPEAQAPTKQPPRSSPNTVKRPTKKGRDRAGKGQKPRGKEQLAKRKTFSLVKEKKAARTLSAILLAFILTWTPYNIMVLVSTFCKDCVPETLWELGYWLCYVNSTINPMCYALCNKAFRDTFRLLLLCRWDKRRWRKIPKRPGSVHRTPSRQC
Method in brief: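 CHRM1-CHO calcium-flux assay, antagonist mode. Cells were seeded 18 h, dye-loaded 1 h at 37 C and given compound for 5 min at RT, then acetylcholine was added at 50nM. FDSS fluorescence was read 3 min; 15 concentrations, three runs.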

[15] = cAMP Responsive Elements (CRE) small molecule agonists, cell-based qHTS assay (AID 1963590)
Method in brief: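 A CRE-responsive beta-lactamase reporter in HEK 293T cells was used. Treatment ran 3 h at 37 C; detection used LiveBLAzer B/G FRET substrate for 2 h at room temperature.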

[16] = cAMP Responsive Elements (CRE) small molecule antagonists, cell-based qHTS assay (AID 1963591; active = well fitted inhibition curve with a large enough effect in the signal ratio in the repeat runs, not every such curve was filed as active; the % refers to the signal ratio)
Method in brief: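 HEK293T cells carrying a CRE-driven beta-lactamase reporter receive compound and NKH477 (0.25 uM final) for 3 h. Fluorescence from LiveBLAzer B/G FRET substrate is read after 2 h at room temperature.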

[17] = molecular target: Beta-2 adrenergic receptor (Homo sapiens) (UniProt P07550); assay: Adrenergic beta2 receptor (ADRB2) small molecule antagonists, cell-based qHTS assay (AID 1963592); note: series mostly up to about 92 µM; nearly all actives have a fitted effect of over 50% in size
Beta-2 adrenergic receptor (Homo sapiens), sequence (P07550 whole entry, looked up): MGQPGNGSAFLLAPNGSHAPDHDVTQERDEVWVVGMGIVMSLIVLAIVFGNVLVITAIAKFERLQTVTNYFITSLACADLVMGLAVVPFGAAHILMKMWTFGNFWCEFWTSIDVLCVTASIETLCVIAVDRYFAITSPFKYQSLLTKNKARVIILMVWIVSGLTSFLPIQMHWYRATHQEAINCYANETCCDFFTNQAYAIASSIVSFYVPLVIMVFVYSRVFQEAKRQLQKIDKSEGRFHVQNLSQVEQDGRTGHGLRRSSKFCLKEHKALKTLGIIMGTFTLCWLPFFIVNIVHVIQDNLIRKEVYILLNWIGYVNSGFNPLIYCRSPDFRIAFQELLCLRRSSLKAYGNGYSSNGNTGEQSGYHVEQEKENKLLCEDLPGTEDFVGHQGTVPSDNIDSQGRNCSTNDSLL
Method in brief: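 Cells (CHO, stable ADRB2 overexpression) incubated 18-20hr at 37C; compounds added from DMSO; agonist mix (1nM isoproterenol, 100uM IBMX, 25uM Ro-20-1724) added; 0.5hr RT; d2-cAMP and anti-cAMP-cryptate added; 1hr RT; 665/615 nm read.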

[18] = molecular target: D(2) dopamine receptor (Homo sapiens) (UniProt P14416); assay: Dopamine D2 receptor (DRD2) small molecule antagonists, cell-based qHTS assay (AID 1963595; active = well fitted inhibition curve with a large enough effect in the signal ratio in the repeat runs, with a control signal flat; the % refers to the signal ratio)
D(2) dopamine receptor (Homo sapiens), sequence (P14416 whole entry, looked up): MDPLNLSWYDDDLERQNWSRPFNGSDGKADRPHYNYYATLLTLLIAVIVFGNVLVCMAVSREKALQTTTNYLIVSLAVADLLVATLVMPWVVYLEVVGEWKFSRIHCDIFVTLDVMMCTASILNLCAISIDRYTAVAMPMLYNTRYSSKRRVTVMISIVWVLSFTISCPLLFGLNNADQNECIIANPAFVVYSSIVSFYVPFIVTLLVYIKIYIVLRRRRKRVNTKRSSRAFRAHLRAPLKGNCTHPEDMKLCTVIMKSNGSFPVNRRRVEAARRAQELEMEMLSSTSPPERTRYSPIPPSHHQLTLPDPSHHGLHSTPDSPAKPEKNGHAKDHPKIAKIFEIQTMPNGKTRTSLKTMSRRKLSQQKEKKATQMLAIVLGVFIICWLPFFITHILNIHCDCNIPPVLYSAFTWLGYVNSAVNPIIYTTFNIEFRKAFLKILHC
Method in brief: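 Stable D2 receptor HEK293 line, 24 h after seeding. Compound preincubated 10 min, then quinpirole (12 nM) with forskolin analogue NKH477 (200 nM), 30 min, room temperature. Detection by time-resolved FRET of cAMP.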

[19] = molecular target: Muscarinic acetylcholine receptor M1 (Homo sapiens) (UniProt P11229); assay: Cholinergic receptor muscarinic 1 (CHRM1) small molecule agonists, cell-based qHTS assay (AID 1963589); note: nearly all actives have a fitted effect of over 35% in size
Method in brief: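 Measures agonist-induced intracellular calcium rise. Stable human CHRM1 CHO line, 1 h dye load at 37 C, compounds from DMSO, kinetic fluorescence read.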

[20] = molecular target: D(2) dopamine receptor (Homo sapiens) (UniProt P14416); assay: Dopamine D2 receptor (DRD2) small molecule agonists, cell-based qHTS assay (AID 1963594); note: nearly all actives have a fitted effect of over 35% in size
Method in brief: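 cAMP accumulation in DRD2-HEK293 cells measured by HTRF after 1 h detection; compounds added 10 min before NKH477 (200nM […]) forskolin-analogue stimulation, 30 min at room temperature, with Ro20-1724 present at 0.1 mM final.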

Measured: Potency

CCCCCCCC/C=C\CCCCCCCC(N)=O
inactive: [1] | [2] | [3] | [4] | [5] | [6] | [7] | [8] | [9] | [10] | [11] | [12] | [13] | [14] | [15] | [16] | [17] | [18]

CCCCCCCCOCCC#N
inactive: [1] | [2] | [3] | [4] | [5] | [6] | [7] | [8] | [9] | [10] | [11] | [12] | [13] | [19] | [15] | [16] | [17] | [20] | [18]

Clc1ccc2c(c1)Nc1ccccc1S2
inactive: [1] | [2] | [3] | [4] | [5] | [6] | [7] | [8] | [9] | [10] | [11] | [12] | [13] | [14] | [15] | [16] | [17] | [20] | [18]

CC(C)[C@H]1CC[C@@H](C)CC1=O
inactive: [1] | [2] | [3] | [4] | [5] | [6] | [7] | [8] | [9] | [10] | [11] | [12] | [13] | [14] | [15] | [16] | [17] | [20] | [18]

O=C1OCCO1
inactive: [1] | [2] | [3] | [4] | [5] | [6] | [7] | [8] | [9] | [10] | [11] | [12] | [13] | [14] | [15] | [16] | [17] | [20] | [18]

O=C1CC[C@H](C(=O)N2CCCCC2)N1
inactive: [1] | [2] | [3] | [4] | [5] | [6] | [7] | [8] | [9] | [10] | [11] | [12] | [13] | [14] | [15] | [16] | [17] | [20] | [18]

[O-][n+]1ccc(Cl)cc1
inactive: [1] | [2] | [3] | [4] | [5] | [6] | [7] | [8] | [9] | [10] | [11] | [12] | [13] | [14] | [15] | [16] | [17] | [20] | [18]

Cc1ccccc1S(N)(=O)=O
inactive: [1] | [2] | [3] | [4] | [5] | [6] | [7] | [8] | [9] | [10] | [11] | [12] | [13] | [14] | [15] | [16] | [17] | [20] | [18]
